Assay results taken from PubChem BioAssay AID1445 (SRMLSC, 2008).
The campaign covered roughly 220,000 compounds. About 910 (0.41%) were called active. Many of the other results were omitted from the sample, so actives are more common in it than they were. Potency and affinity values are given separately. Unmarked numbers belong to inactive results.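 How the source made its calls: active means primary inhibition above the hit cutoff, then over 50% inhibition at one or more dose response concentrations (cut at about 23% in these data, passing the limit was not always enough); inconclusive means conflicting primary data, or primary hits not chosen for dose response; inactive means low primary inhibition, or under 50% at every dose.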

Target: Aminopeptidase N (Plasmodium falciparum (isolate 3D7)) (UniProt O96935)
Assay: malaria alanyl aminopeptidase activity blockers – biochemical, fluorogenic H-Leu-NHMec substrate, 1536-well (AID 1445);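 further: plate controls were DMSO full reaction for no effect and no enzyme background for full effect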
Conditions: recombinant M1AAP, H-Leu-NHMec fluorogenic kinetic assay
[1] = at 30 µM, stronger effect = higher value unless noted

Sequence of Aminopeptidase N (Plasmodium falciparum (isolate 3D7)) (O96935 whole entry, looked up): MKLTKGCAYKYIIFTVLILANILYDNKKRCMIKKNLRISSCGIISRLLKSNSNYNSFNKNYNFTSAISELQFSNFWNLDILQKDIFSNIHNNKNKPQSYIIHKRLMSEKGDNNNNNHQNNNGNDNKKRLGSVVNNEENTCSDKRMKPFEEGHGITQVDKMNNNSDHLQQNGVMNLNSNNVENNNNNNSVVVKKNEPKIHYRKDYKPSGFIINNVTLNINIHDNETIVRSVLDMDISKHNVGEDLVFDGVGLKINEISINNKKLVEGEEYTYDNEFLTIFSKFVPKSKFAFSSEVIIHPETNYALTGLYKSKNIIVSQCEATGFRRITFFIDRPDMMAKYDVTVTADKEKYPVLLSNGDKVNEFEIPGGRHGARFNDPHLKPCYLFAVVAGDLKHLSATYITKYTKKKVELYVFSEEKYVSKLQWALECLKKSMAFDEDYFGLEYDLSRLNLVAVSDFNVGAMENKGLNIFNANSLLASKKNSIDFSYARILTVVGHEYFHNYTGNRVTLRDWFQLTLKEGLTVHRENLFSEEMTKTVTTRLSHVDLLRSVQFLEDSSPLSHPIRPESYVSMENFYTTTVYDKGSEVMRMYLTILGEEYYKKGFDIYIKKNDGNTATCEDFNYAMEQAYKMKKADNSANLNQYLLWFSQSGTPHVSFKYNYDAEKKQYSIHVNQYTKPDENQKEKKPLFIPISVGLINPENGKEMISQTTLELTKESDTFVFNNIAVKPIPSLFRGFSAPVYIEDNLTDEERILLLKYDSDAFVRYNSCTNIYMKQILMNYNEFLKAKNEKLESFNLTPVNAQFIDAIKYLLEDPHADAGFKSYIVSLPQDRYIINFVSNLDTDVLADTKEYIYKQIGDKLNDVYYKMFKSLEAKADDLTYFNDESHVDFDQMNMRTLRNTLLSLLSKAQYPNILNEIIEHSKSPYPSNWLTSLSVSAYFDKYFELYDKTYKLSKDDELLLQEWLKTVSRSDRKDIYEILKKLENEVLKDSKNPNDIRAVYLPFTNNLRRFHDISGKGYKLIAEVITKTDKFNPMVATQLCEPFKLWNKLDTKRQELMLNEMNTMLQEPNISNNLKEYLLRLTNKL

`CCc1cc(=O)oc2cc(C)c(CN3CCCC3)c(O)c12` gave an inhibition [1] of 13.6%.

With `N=C1/C(=C/c2coc3ccccc3c2=O)C(=O)N=C2SC(c3ccco3)=NN12` the inhibition [1] was 18.6%.

Compound `Cc1ccc(SCC(=O)c2ccc[nH]2)cc1` has an inhibition [1] of 2.44%.

With `COc1ccc(NC(=O)C2C3C=CC(C3)C2C(=O)NCc2ccccn2)c(OC)c1` (configuration not stated) the inhibition [1] was 25.6% (active).

With `CCCCNC(=O)C1CCN(S(=O)(=O)c2cnc[nH]2)CC1` the inhibition [1] was 14.7%.

`COC(=O)c1cc(Br)c(N)cc1OC` was tested, and the inhibition [1] was -6.6%.

Work on `COc1ccccc1NC(=O)Nc1ccccc1N1CCOCC1` yielded an inhibition [1] of 3.89%.

In the case of `CCC(C)NCCCCOc1cc(C)cc(C(C)C)c1` (configuration not stated), the inhibition [1] is reported as 3.28%.

Work on `O=C(N/N=C/c1ccco1)c1cc(Br)ccc1OCc1ccccc1` yielded an inhibition [1] of 4.59%.

For `CCc1ccc(C(=O)CN2C(=O)NC(C)(CCc3ccccc3)C2=O)cc1` (configuration not stated), the inhibition [1] was 0.01%.

Compound `Cc1ccc(S(=O)(=O)N2C(=O)/C(=C3\SC(=S)NC3=O)c3ccccc32)cc1` has an inhibition [1] of 16.8%.

With `COc1ccc(-n2c(SCC(=O)NCCC(C)C)nc3ccsc3c2=O)cc1` the inhibition [1] was -0.48%.

For `O=C(c1cnn2ccccc12)N1CCN(C2CCCCC2)CC1`, the inhibition [1] was 26.7% (active).

Work on `COc1ccccc1CCNS(=O)(=O)c1cn(C)c(=O)n(C)c1=O` yielded an inhibition [1] of -3.3%.

`COc1nc(N=C(N)N)nc2ccc(C)cc12` gave an inhibition [1] of 20.7%.

Compound `CC1(C)CC(=O)C2=C(C1)c1c(ccc3ccccc13)NC2c1ccco1` (configuration not stated) has an inhibition [1] of 0.07%.

In the case of `COc1cc(C2c3c(-c4ccccc4O)n[nH]c3C(=O)N2Cc2ccco2)cc(OC)c1OC` (configuration not stated), the inhibition [1] is reported as 3.24%.

With `COc1ccc(-c2csc(NC(=O)c3ccc(OCC(=O)N4CCOCC4)c(OC)c3)n2)cc1OC` the inhibition [1] was -0.86%.

In the case of `CCSc1nnc(-c2cc3c(s2)-c2ccccc2CC3)o1`, the inhibition [1] is reported as 19.1%.

Work on `COc1ccc(N=C2SC(CC(=O)Nc3ccc(F)cc3)C(=O)N2Cc2ccco2)cc1` (configuration not stated) yielded an inhibition [1] of 5.55%.

In the case of `Cc1cc(C)nc(SCC(=O)N/N=C/c2cccn2-c2ccc(O)cc2)n1`, the inhibition [1] is reported as 8.99%.

For `COC(=O)c1ccc(OC(=O)CCN2c3ccccc3Sc3ccccc32)cc1`, the inhibition [1] was -4.42%.

`CCOc1ccccc1C(=O)Nc1nnc(SCC(=O)N2CCOCC2)s1` was tested, and the inhibition [1] was 2.46%.

Work on `c1ccc2c(c1)N1CCN=C1N2CCN1CCCCC1` yielded an inhibition [1] of 5.87%.

With `CC(=O)NCc1cc(-c2nn(C)c(=O)c3ccccc23)ccc1C` the inhibition [1] was 12.1%.

In the case of `CCN(C1=NS(=O)(=O)c2ccccc21)N(CC)S(=O)(=O)c1ccc(C)cc1`, the inhibition [1] is reported as -4.7%.

`CCOC(=O)C1=C(O)/C(=C/c2cc(OC)c(OC)c(OC)c2)SC1=Nc1ccc(OC)cc1` was tested, and the inhibition [1] was 0.13%.

Compound `O=C(Nc1cccc(-c2cn3cccnc3n2)c1)c1ccc(Br)o1` has an inhibition [1] of 2.48%.

`O=C(CCN1C(=O)/C(=C/c2ccc(F)cc2)SC1=S)NNC(=O)c1ccncc1` was tested, and the inhibition [1] was -9.67%.

In the case of `O=C(O)CC/C(=N\Nc1ccc([N+](=O)[O-])cc1)c1ccccc1`, the inhibition [1] is reported as 7.87%.

`COc1ccc(NC(=O)c2ccccc2NS(=O)(=O)c2ccc(C)cc2)c([N+](=O)[O-])c1` showed an inhibition [1] of 11.4%.

`Cc1cc(C)n(-c2ccc(Oc3ccccc3)c(S(=O)(=O)O)c2)n1` gave an inhibition [1] of 1.18%.

Compound `CCOc1ccc(C2c3c(oc4ccccc4c3=O)C(=O)N2CCCN2CCOCC2)cc1` (configuration not stated) has an inhibition [1] of 2.52%.

With `COC(=O)C1=C(Nc2ccc(C)cc2)C=C(C)C(C(=O)OC)C1c1ccc(OC)cc1` (configuration not stated) the inhibition [1] was -4%.

Compound `COc1cc(-c2nc3ccc4ccccc4c3c3c2CCC3)ccc1O` has an inhibition [1] of 8.66%.

`CCOC(=O)c1coc(CNC(=O)c2c(C)oc3c2CCCC3)c1` showed an inhibition [1] of 4.14%.

Work on `CCOC(=O)NN1C(=O)c2ccccc2NC1(C)C` yielded an inhibition [1] of 13.7%.

For `C=CCn1c(COc2ccccc2)nnc1SC(C)C(=O)N/N=C/c1cc(Cl)ccc1O` (configuration not stated), the inhibition [1] was 46.5% (active).

`CCOC(=O)c1c(-c2ccc(-c3ccccc3)cc2)csc1NC(=O)C1C2CCC(O2)C1C(=O)O` (configuration not stated) was tested, and the inhibition [1] was 3.79%.

`CC1(C)Cc2c(sc(/N=C/N3CCCCC3)c2C#N)C(C)(C)N1` gave an inhibition [1] of 6.45%.

For `CS(=O)(=O)N1CCC(C(=O)NCc2ccc3c(c2)OCO3)CC1`, the inhibition [1] was 21.2%.

With `O=C1OCC=C1NNC(=O)c1cccnc1` the inhibition [1] was 4.75%.

In the case of `Cc1c(C(=O)NCc2ccccn2)oc2ccc(S(=O)(=O)N3CCOCC3)cc12`, the inhibition [1] is reported as -1.02%.

Work on `O=C(Cc1csc(-c2ccccc2)n1)NCc1ccccc1F` yielded an inhibition [1] of 2.51%.

Work on `COc1cccc(Cn2nnc(C(=O)Nc3cc(C)ccc3OC)c2N)c1` yielded an inhibition [1] of 7.36%.

With `COc1ccccc1OCC(=O)N/N=C1\CCc2ccccc21` the inhibition [1] was -5.88%.

`CCOc1ccc(S(=O)(=O)N(CC(=O)N/N=C/c2ccc(-c3ccc([N+](=O)[O-])cc3)o2)c2ccccc2)cc1` showed an inhibition [1] of 15.9%.

`COc1ccc(-c2cc(=O)c3c(O)c(OC)c(O)cc3o2)cc1` was tested, and the inhibition [1] was 17%.

For `O=C(Nc1nnc(C2CC2)s1)C1CCCO1` (configuration not stated), the inhibition [1] was -7.06%.

With `O=C(Nc1ccc2nn(-c3ccccc3)nc2c1)c1cccs1` the inhibition [1] was -15.1%.

`Cc1c(C(=O)NCC(C)C)sc2nc(-c3ccc(F)cc3)cn12` showed an inhibition [1] of -1.14%.

With `COc1cc(/C=N\NC(=O)c2sc(N)nc2C)cc(OC)c1OC` the inhibition [1] was 8.26%.

With `Cc1ccn2c(NCc3ccc4c(c3)OCO4)c(-c3ccc(O)cc3)nc2c1` the inhibition [1] was 3.37%.

`CC(=O)Nc1ccc(Nc2nc3ccccc3nc2NS(=O)(=O)c2ccccc2)cc1` gave an inhibition [1] of 14.8%.

Compound `CCOc1cc(N2CCOCC2)c(OCC)cc1NC(=O)c1ccc(S(C)(=O)=O)cc1` has an inhibition [1] of 9.02%.

Work on `O=C(CSc1nc2ccccc2c(=O)n1-c1ccccc1)c1c[nH]c2ccccc12` yielded an inhibition [1] of 1.41%.

`CCOC(=O)COc1ccc2ccccc2c1/C=C/[N+](=O)[O-]` was tested, and the inhibition [1] was 4.98%.

`COc1ccc(/C=C2\SC(=S)N(N3CCOCC3)C2=O)c(OC)c1` was tested, and the inhibition [1] was 1.37%.

Work on `COc1ccc(Nc2nc(C(=O)N(CCO)Cc3ccccc3)cs2)cc1` yielded an inhibition [1] of 0.85%.

In the case of `Cc1ccc(NC(=O)CC2NCCN(Cc3ccccc3)C2=O)cc1` (configuration not stated), the inhibition [1] is reported as 8.69%.

`Cc1ccc(N(CC(=O)NN=C2CCN(C)CC2)S(=O)(=O)c2ccccc2)c(C)c1` was tested, and the inhibition [1] was -0.06%.

Compound `O=C(Cn1cnc([N+](=O)[O-])n1)N/N=C/c1ccc2ccccc2c1` has an inhibition [1] of 10.2%.

`CCOC(=O)N1CCN(c2c(NCCCN(C)c3ccccc3)c(=O)c2=O)CC1` showed an inhibition [1] of 6.93%.

In the case of `CCCc1nnc(NC(=O)Cn2c(=O)oc3ccccc32)s1`, the inhibition [1] is reported as -0.7%.

For `CCOC(=O)C(CC)/C(C)=N/NC(=O)c1ccc([N+](=O)[O-])cc1` (configuration not stated), the inhibition [1] was 2.15%.

In the case of `C=C1CCN([C@H](C(=O)NCc2ccco2)C(C)C)S(=O)(=O)c2ccccc21`, the inhibition [1] is reported as 11%.

`CC(=O)c1cccc(NC(=O)N2CCCC2C(=O)Nc2cc(C)ccc2C)c1` (configuration not stated) showed an inhibition [1] of -1.28%.

`COc1ccc(NC(=O)N2CCCC2C(=O)Nc2ccc(C)cc2)cc1` (configuration not stated) was tested, and the inhibition [1] was -3.34%.

With `CC1(C)CC(=O)C2=C(C1)N=C1SCCC(=O)N1C2c1cccc([N+](=O)[O-])c1` (configuration not stated) the inhibition [1] was 18%.

`Cc1c(NS(=O)(=O)c2ccc(C(=O)NCc3ccccc3)cc2)c(=O)n(-c2ccccc2)n1C` showed an inhibition [1] of 0.49%.

For `Cc1ccc(S(=O)(=O)Nc2c(C)n(C)n(-c3ccccc3)c2=O)cc1C(=O)NCc1ccccn1`, the inhibition (at 30 µM, stronger effect = higher value) was 28.8% (active) and the inhibition (at 100 µM (top of the series)) was 42.4%.

`Cc1c(NC(=O)c2ccccc2NS(=O)(=O)c2ccc(F)cc2)c(=O)n(-c2ccccc2)n1C` showed an inhibition [1] of 20.1%.

Work on `CC(=O)Nc1ccc(S(=O)(=O)Nc2c(C)n(C)n(-c3ccccc3)c2=O)cc1` yielded an inhibition [1] of 0.31%.

`Cc1c(NS(=O)(=O)c2cccc(C(=O)NCc3ccncc3)c2)c(=O)n(-c2ccccc2)n1C` showed an inhibition [1] of -2.28%.

With `Cc1c(NC(=O)c2ccccc2NS(=O)(=O)c2ccc(Br)cc2)c(=O)n(-c2ccccc2)n1C` the inhibition [1] was 24.5% (active).

In the case of `CC1=C(CCN2CCN(C(C)C)C(CCO)C2)C(C)(C)CCC1` (configuration not stated), the inhibition [1] is reported as 2.23%.

With `CCn1c(Cn2nnc(-c3ccccc3)n2)nnc1SCC(=O)Nc1cccc(C(C)=O)c1` the inhibition [1] was 0.07%.

Work on `COc1ccc(/C=N/NC(=O)c2cc(Br)ccc2O)cc1Cn1cc(Cl)cn1` yielded an inhibition [1] of 0.18%.

Work on `O=c1[nH][nH]c(-c2ccccc2)c1C=Nc1ccc(C(F)(F)F)cc1` yielded an inhibition [1] of 2.58%.

`CC1=C(C#N)c2nc(N)c(C#N)c(C)c2/C1=C\c1ccc(C)cc1` showed an inhibition [1] of 6.97%.

For `CC1=C(C#N)c2nc(N)c(C#N)c(C)c2/C1=C\c1ccc(OCC(=O)O)c(Cl)c1`, the inhibition [1] was 11.5%.

`COC(=O)c1ccc(/C=C/c2ccc3cccc(OC)c3n2)cc1` showed an inhibition [1] of 20.2%.

Compound `CSc1ccc(/C=C/c2ccc3cccc(O)c3n2)cc1` has an inhibition [1] of 8.1%.

With `O=C(COc1ccc(F)cc1)N(c1ccccn1)C1CCCCC1` the inhibition [1] was 2.11%.

Compound `COc1ccc(N2C(=O)C3CCCN3C2c2cccc(OC)c2OC)cc1` (configuration not stated) has an inhibition [1] of 3.05%.

`CCN(CC)CC(O)Cn1c(-c2ccccc2Cl)nc2ccccc21` (configuration not stated) was tested, and the inhibition [1] was 3.4%.

Work on `Cc1ccc(CN2CCN(/N=C/c3ccc(C(F)(F)F)cc3)CC2)cc1` yielded an inhibition [1] of 5.42%.

`C#CCCOC(=O)N1C2=NC(C(=O)OC)=C(C(=O)OC)[C@@H]3N(Cc4ccccc4)c4ccccc4[C@]23C[C@H]1C(=O)OC` gave an inhibition [1] of 8.52%.

`C#CCCOC(=O)N1C2=NC(C(=O)OC)=C(C(=O)OC)[C@@H]3N(C)c4ccccc4[C@]23C[C@H]1C(=O)OC` showed an inhibition [1] of 3.66%.

With `COC(C[C@H](O)CC(=O)[C@H](C)OCc1ccccc1)OC` the inhibition [1] was 1.19%.

For `COC(=O)c1sc2nc(-c3ccccc3)c3c(c2c1N)CCCC3`, the inhibition [1] was 0.85%.
